Test results taken from the supplement of paper PMC6555819.

Legend:
Assay in all cases: PBM binding z-score (relative to random genomic background probes); higher = stronger binding; sequences stand for … in GC…GCGATTGACAGCGTAGAATGAAGG
[1] = tested on: RARb homodimer (NR concentration 270 nM)
Procedure, shortened: (§1)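 Binding z-scores take random background probes as their reference. They come from custom Agilent 4×180K protein-binding microarrays incubated 1 h with ligand-free nuclear receptor dimers, with antibodies against each partner (one per run) detecting binding. Scanned fluorescence was regression-normalized.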

[2] = tested on: RARg:RXRa (NR concentration 270 nM, RXRa partner concentration 90 nM)
Procedure, shortened: as §1

[3] = tested on: RARg homodimer (NR concentration 270 nM)
Procedure, shortened: as §1

[4] = tested on: RXRa DBDmut IVT, anti-RXR (DBD mutation: RXRa K156A/R161A, NR concentration 90 nM)
Procedure, shortened: as §1

[5] = tested on: RXRa homodimer (NR concentration 180 nM)
Procedure, shortened: as §1

[6] = tested on: THRa:RXRa (NR concentration 90 nM, RXRa partner concentration 90 nM)
Procedure, shortened: as §1

[7] = tested on: THRa homodimer (NR concentration 90 nM)
Procedure, shortened: as §1

[8] = tested on: VDR homodimer (NR concentration 270 nM)
Procedure, shortened: as §1

Sequence	PBM binding z-score [1]	PBM binding z-score [2]	PBM binding z-score [3]	PBM binding z-score [4]	PBM binding z-score [5]	PBM binding z-score [6]	PBM binding z-score [7]	PBM binding z-score [8]
TAGCCTAGGTAATTCAGGGGCCAGTATAGAAAGC	0.306	0.386	-0.0521	-0.687	-0.137	0.54	-0.13	-0.354
TAGCCTAGGTCATTCAGTGGCCAGTATAGAAAGC	2.59	4.43	3.96	1.92	2.63	2.55	0.351	1.24
CCTCCTGGGCCACGAAAGGTCATTGATTCAGTGA	4.56	4.7	4.3	0.0691	4.89	3.84	0.846	2.04
CCTAGCAGGCCAGTGTCACTCAAGCATTTCGCTT	0.0425	-0.0888	-0.171	0.13	-0.38	-0.213	-0.656	-0.509
GCAGACAGGTGAAACGCACGTAACTCAGGGTGGC	-0.115	0.327	0.0511	-0.335	0.528	-0.124	-0.367	-0.768
AGAATGAGGTTAAGATCAAGGAAACAGAATACAT	0.789	2.02	1.57	1.13	2.68	2.39	0.555	0.551
CCAGACAGGTGAAAGGTAACCCAGTCTGGTACGC	0.747	1.35	0.881	-0.455	1.83	0.935	-0.0283	-0.223
CCTACTGGGCCAAAAACGTCATTGATGCCGATAA	-0.34	-0.089	-0.172	-0.196	0.029	-0.371	-0.47	-0.735
ATCTCTAGGTAACAAGTTCAGGGAAAGAGAGGAC	1.98	1.77	1.62	1.06	1.23	1.85	1.01	2.78
GGAACGAGGCCATTCGAGTTGATAGCATGGCGAT	-0.135	0.361	0.706	2.13	-0.125	2.23	-0.443	1.7
CGAACTAGGTCATCCAGGACAGTGAATACATTGA	3.06	4.04	4.85	2.52	2.79	3.59	1.84	1.96
AGTCAAAGTTCAGGACGAGGTAGCGTAAAGCACG	2.76	4.44	4.55	2.81	2.93	2.9	0.672	2.05
ATACCAAGGTGATCGTGAGGTCGTTCATACTAAC	1.73	2.21	0.992	0.992	1.58	3.38	2.71	3.68
TCATATAGGTAATACAGGAGAAAGTCGGCATCTA	-0.136	0.519	0.598	1.48	0.686	0.0311	0.0486	0.233
ACAGACAGGAGATGAAGGTAACTCAGGCTATCAT	0.465	0.0751	0.419	-0.203	-0.000835	1.03	0.773	0.239
TCTTGTAGATCAAGAGAGGTTAAGAAAGTGCGCT	0.846	0.415	0.178	0.14	1.21	2.27	-0.932	0.194
CCGAGTAGGTTATGGGTCATTCAGGCAACGGTGA	2.66	2.52	2.15	0.565	3.06	2.29	0.87	1.42
ATCGAAAGGTCGAAGGTGAGTTTACCCACCCGAA	2.62	4.3	3.49	1.41	5.2	2.45	0.143	3.11
CGAACTAGGTCAGATCAGGACAGTGAAGGATGAT	2.33	2.68	4.03	0.645	1.52	4.73	1.25	-0.038
TCAGTCAGGTGAAGGTAACTCAGGTACGCAGTCG	0.729	0.735	0.793	0.667	0.742	2.32	1.34	-0.131
ATCTCTAGGAAAAGATAGTTCAGTGAATGCAAAT	0.679	0.447	0.556	0.143	0.0291	0.206	-0.344	0.566
ACTTACGGGTCAACGAGGTTATAGGACGCGTATA	3.83	5.63	5.28	2.24	6.33	4.32	1.19	3.27
TATACAGGGTCAAAGGCCAGTGTACGAATGTCGA	3.45	5.7	5.08	2.97	7.04	3.57	0.905	2.75
ACAATGAGGTTAAGATCAGGGAAACAGAATACAT	0.906	2.33	1.7	1.33	2.53	2.51	0.954	0.941
TCATATAGGTAAACAGGTGAAAGTGCGTAAGTTA	1.09	0.642	0.552	1.66	1.17	0.829	0.583	0.623
AGTCAAACTTCATCTAGGTAACGTAAGATATGCT	-0.47	-0.19	0.544	0.281	0.109	0.484	0.329	-0.372
CGTACGAGGGCATGAGTTGATAGCAAATGCCGAT	0.825	1.38	1.57	2.36	1.03	1.37	-0.172	1.67
GCTCGGAGGATAAGGTCAGAGCTTTGTCCGTAGA	3.31	2.92	3.06	0.342	2.71	3.33	2.82	0.184
